# Assay outcomes (PubChem BioAssay)
# This is one part of a sample in which hits are shown more often than they occur.
# ALR H2O2 inh – human ALR oxidase inhibition via reduced H2O2 | AID 485317 | inhibition, % (concentration not given with the values) | purified ALR, DTT oxidation, H2O2 HRP-luminol luminescence | 290,000 compounds, 3.8% hits;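 active means mean replicate inhibition above about 79%, with every replicate also reaching it, limit read from the data; inconclusive means only one of the two criteria met; inactive means mean below limit and not every replicate reaching it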
# CendR NRP1 mod – NRP-1/CendR interaction modulation; O14786; FAM-RPARPAR peptide binding to NRP-1, fluorescence polarization; inhibition, % at 25 µM; 360,000 compounds, 0.85% hits;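 active means inhibition or corrected inhibition above about 18%, plus a signal ratio from 0.5 to 1.5, limit read from the data, passing the limit was not always enough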
# Target sequence (O14786 whole entry, looked up): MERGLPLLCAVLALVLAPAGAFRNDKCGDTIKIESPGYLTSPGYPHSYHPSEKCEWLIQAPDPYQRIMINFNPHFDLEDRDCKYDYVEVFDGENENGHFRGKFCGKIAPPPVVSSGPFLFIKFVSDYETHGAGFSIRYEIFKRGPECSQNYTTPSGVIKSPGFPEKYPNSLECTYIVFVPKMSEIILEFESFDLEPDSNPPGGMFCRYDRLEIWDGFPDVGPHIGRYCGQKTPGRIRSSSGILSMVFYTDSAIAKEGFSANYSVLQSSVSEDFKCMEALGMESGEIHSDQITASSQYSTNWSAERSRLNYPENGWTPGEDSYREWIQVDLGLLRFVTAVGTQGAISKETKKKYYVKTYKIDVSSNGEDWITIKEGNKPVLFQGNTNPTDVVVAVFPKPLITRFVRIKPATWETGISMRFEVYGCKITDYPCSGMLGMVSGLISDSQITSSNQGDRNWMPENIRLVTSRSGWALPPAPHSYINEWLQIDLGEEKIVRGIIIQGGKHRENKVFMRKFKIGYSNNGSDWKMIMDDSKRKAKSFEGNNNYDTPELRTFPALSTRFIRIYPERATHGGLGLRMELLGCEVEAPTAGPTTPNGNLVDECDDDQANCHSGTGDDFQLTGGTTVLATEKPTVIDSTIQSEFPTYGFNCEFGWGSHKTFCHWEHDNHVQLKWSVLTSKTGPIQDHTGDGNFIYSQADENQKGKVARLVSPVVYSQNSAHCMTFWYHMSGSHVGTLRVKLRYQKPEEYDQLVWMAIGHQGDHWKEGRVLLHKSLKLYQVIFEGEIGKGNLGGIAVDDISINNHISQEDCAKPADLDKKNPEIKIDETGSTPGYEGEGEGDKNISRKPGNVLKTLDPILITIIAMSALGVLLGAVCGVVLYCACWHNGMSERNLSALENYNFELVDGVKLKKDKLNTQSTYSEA
# ARNT-TACC3 inh – ARNT/TACC3 interaction disruption | Q9Y6A5 | AlphaScreen His-ARNT PAS-B/GST-TACC3 binding, luminescence; TACC3 fragment carries E629A point mutation | inhibition, % at 9.99 µM | 390,000 compounds, 0.66% hits | AID 623870;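 active means mean inhibition of replicates at least 50% and at least half of replicates each reaching 50%; inconclusive means half or more replicates reach 50% but mean below 50%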
# ERp5 block – ERp5 (human) disulfide isomerase inhibition; Q15084; ERp5 insulin aggregation, absorbance 650 nm, 90 min; inhibition, % at 9.99 µM; 350,000 compounds, 0.05% hits;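 active means mean replicate inhibition above about 25%, with every replicate also reaching it, limit read from the data, passing the limit was not always enough; inconclusive means only one of those two criteria met; inactive means neither criterion met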
# PglD DTNB – blocks C. jejuni PglD acetyltransferase activity. purified PglD enzyme, DTNB colorimetric CoA detection. inhibition, % at 12.5 µM. 360,000 compounds, 0.098% hits. AID 602405; in the data active means inhibition above about 16%, passing the limit was not always enough; inconclusive means no clear call, values can overlap the other calls
# PDI inh – blocks human protein disulfide isomerase activity; 350,000 compounds, 0.052% hits; PDI insulin aggregation turbidity, A650, 90 min; P07237; inhibition, % at 10 µM;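 active means mean inhibition across replicates of 30% or more, whatever share of single replicates reach that level; inconclusive means mean inhibition below 30% while every single replicate reaches 30%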
# ARNT Alpha ctr – counter-screen for ARNT/TACC3 inhibitors: AlphaScreen artifacts. shares compounds with ARNT-TACC3 inh. His-ARNT PASB-GST AlphaScreen artifact counter-screen, luminescence. AC50, µM (series often up to 68 µM). 1,200 compounds, 50% hits. AID 651705;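 active means every separate test run was called active for a drop in luminescence, with AC50 within twice the top valid dose, actives reach about 71 µM in these data; inconclusive means the separate test runs disagree in their calls; inactive means all runs inactive, including signal change in the wrong direction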
# Hits are given with their value; – = inactive; ? = inconclusive; · = no result shown; + = active, no number.
SMILES,ALR H2O2 inh,CendR NRP1 mod,ARNT-TACC3 inh,ERp5 block,PglD DTNB,PDI inh,ARNT Alpha ctr
C[C@@H]1CN([C@H](C)CO)C(=O)c2cc(NS(C)(=O)=O)ccc2O[C@@H]1CN(C)S(=O)(=O)c1ccc(F)cc1,·,·,+,–,–,·,–
CCCN(C)C[C@H]1OCCCC[C@H](C)Oc2ccc(NS(=O)(=O)c3ccc(C)cc3)cc2C(=O)N([C@@H](C)CO)C[C@@H]1C,·,·,–,–,–,·,·
CCc1ccccc1NC(=O)CSc1nnc([C@@H](N)Cc2ccccc2)o1,–,–,–,·,–,–,·
C[C@@H]1CN([C@@H](C)CO)C(=O)c2cc(NC(=O)C3CC3)ccc2O[C@@H]1CN(C)S(=O)(=O)c1ccc(F)cc1,·,·,·,–,–,·,·
CCOc1cc(/C=N/NC(=O)CSc2cccc3cccnc23)ccc1O,99,–,63,–,·,–,–
COc1cccc(/C=N/NC(=O)CNC(=O)c2cccnc2)c1O,92,–,59,–,–,–,–
CC(=O)Nc1ccc(NC(=O)CSc2nc(=O)n(CCCN3CCOCC3)c3c2CCC3)cc1,·,–,·,–,–,–,·
Cc1[nH]n(-c2ccccc2)c(=O)c1C(c1ccc(C(=O)O)cc1)c1c(C)[nH]n(-c2ccccc2)c1=O,–,–,18,–,·,–,–
COc1ccc2c3c([nH]c2c1)[C@@H](CO)N(C(=O)CN(C)C)CC31CN(CC2CC2)C1,·,·,·,–,·,·,·
C[C@@H]1CN([C@H](C)CO)C(=O)c2cc(C#Cc3cccnc3)cnc2O[C@H]1CN(C)C(=O)CC1CC1,·,·,·,–,–,·,·
CN(C)c1ccc(Cc2ccc(N(C)C)cc2)cc1,·,–,·,–,–,–,·
COc1ccc(C(C)NC(=O)c2ccc(Cl)cc2)cc1OC (centres undefined),–,–,–,·,·,–,·
C/C=C/c1ccc([C@H]2[C@@H](CO)N(Cc3ccccn3)[C@H]2CNC(=O)CC)cc1,·,·,41,·,–,·,–
O=C1C=C(O)c2cccc(O)c2C1=O,–,–,52,–,–,·,–
O=C(Nc1ccccc1)C1CC(=O)N(Cc2ccccc2)C1 (centres undefined),–,–,–,–,–,–,·
C[C@H](CO)N1C[C@H](C)[C@@H](CN(C)S(=O)(=O)c2ccc(F)cc2)Oc2ccc(NS(C)(=O)=O)cc2CC1=O,·,·,–,–,–,·,·
C[C@H](CO)N1C[C@H](C)[C@H](CN(C)S(=O)(=O)c2cccs2)OCCCC[C@H](C)Oc2ccc(NC(=O)Nc3ccc4c(c3)OCO4)cc2C1=O,·,·,–,–,–,·,·
Cc1ccc(S(=O)(=O)N(CC(O)CN2CCCCC2)c2ccccc2)cc1 (centres undefined),–,–,–,–,–,–,·
COCC(=O)Nc1ccc2c(c1)OC[C@@H](C)N(C(=O)c1ccccc1F)C[C@@H](C)[C@@H](OC)CN(C)C2=O,·,·,–,–,–,·,·
c1ccc(-c2cnc(-c3ccccn3)nn2)cc1,–,–,64.5,–,–,–,32.2µM
O=S(=O)(c1ccccc1)N1C[C@H]2[C@@H](c3ccccc31)[C@@H](CO)N2Cc1ccccn1,·,·,27,–,–,·,–
O=C(NC[C@H]1[C@@H](c2ccccc2)[C@@H](CO)N1Cc1ccccn1)C1CCC1,·,·,55.5,·,–,·,70.4µM
C[C@H](CO)N1C[C@H](C)[C@@H](CN(C)S(=O)(=O)c2ccc(Cl)cc2)Oc2c(NC(=O)Nc3cccc4ccccc34)cccc2C1=O,·,·,52,–,–,·,24µM
C/C(=N\Nc1nnc2c3ccccc3n(C)c2n1)c1ccc(C)o1,–,–,–,·,·,–,·
c1ccc(-c2ccc(SCc3cccnc3)nn2)nc1,–,–,58,–,·,–,14µM
SMILES,ALR H2O2 inh,CendR NRP1 mod,ARNT-TACC3 inh,ERp5 block,PglD DTNB,PDI inh,ARNT Alpha ctr
COc1ccc(NC(=O)N2CC(=O)N3[C@@H](CO)[C@H](c4ccc(C5=CCCC5)cc4)[C@@H]3C2)cc1,·,·,·,–,·,·,·
O=C(c1cc(-c2ccccc2)on1)N1CCC(CO)CC1,·,·,·,·,·,·,–
Cc1ccc(S(=O)(=O)NC(=O)c2cc(C)n(CCCn3ccnc3)c2C)cc1,–,–,53,·,–,–,–
Cc1ccc2[nH]c3c(c2c1)CCC3=O,–,–,–,·,–,–,·
O=C(CSc1n[nH]c(-c2ccccn2)n1)Nc1ccccc1,–,–,62,–,–,–,7.7µM
Cc1ccc(CNc2nc(-c3ccccn3)nnc2-c2ccccc2)cc1C,·,·,·,·,·,·,2.8µM
O=C(C1CCCC1)N1C[C@@H]2[C@H](c3ccccc31)[C@H](CO)N2C(=O)Cc1ccccn1,·,·,51.2,–,–,·,–
Nc1c(C(=O)O)ccc2c1C(=O)c1ccccc1C2=O,–,–,–,–,·,–,·
O=C(CN1CC(=O)Oc2ccccc21)OCC(=O)c1ccccc1,–,–,54,·,–,–,8.3µM
CCS(=O)(=O)NCC[C@H]1CC[C@H](NS(=O)(=O)c2cccc(F)c2)[C@H](CO)O1,·,·,–,–,–,·,·
COc1ccc([N+](=O)[O-])cc1/C=N/NC(=O)CNC(=O)c1cccc(F)c1,–,–,51,–,–,–,–
C/C=C/c1ccc([C@H]2[C@@H](CO)N(Cc3ccccn3)[C@@H]2CNC(C)=O)cc1,·,·,30,–,–,·,–
Cc1noc(C)c1NC(=O)N(C)C[C@@H]1Oc2ccc(NC(=O)C3CCCCC3)cc2C(=O)N([C@H](C)CO)C[C@H]1C,·,·,–,–,–,·,·
O=C(Nc1nnc(-c2ccccc2)s1)c1cc(-c2ccccc2)on1,·,·,·,·,·,·,–
O=C(NC[C@@H]1[C@H](c2ccccc2)[C@H](CO)N1Cc1ccccn1)C1CCCC1,·,·,53.1,·,–,·,–
O=C(N/N=C/c1ccc[nH]1)c1ccc(COc2cccc3cccnc23)cc1,·,–,–,–,–,–,·
Cc1ccc(S(=O)(=O)Nc2ccc3c(c2)C(=O)N([C@@H](C)CO)C[C@@H](C)[C@H](CN(C)C(=O)Nc2c(C)noc2C)O3)cc1,·,·,–,–,–,·,·
O=C(N[C@H]1CC[C@H](CCn2cc(-c3ccccn3)nn2)O[C@@H]1CO)c1ccncc1,·,·,65.1,–,–,·,47.6µM
O=C(C1=C[C@@H](C2CC2)C[C@@H](OCc2ccc(CO)cc2)O1)N1CCCC1,·,·,·,–,·,·,·
COc1cc(/C=N/NC(=O)c2ccc(NC(=O)C3CCCCC3)cc2)ccc1O,–,–,–,–,–,–,·
CC(=O)N1C(=O)c2cccc3cccc(c23)C(=O)N1C(C)=O,–,·,·,·,·,·,·
O=C(NN=Cc1c(O)ccc2ccccc12)c1ccncc1,·,–,56,–,·,–,49µM
CNC[C@@H]1Oc2c(NS(=O)(=O)c3cccs3)cccc2C(=O)N([C@@H](C)CO)C[C@H]1C,·,·,+,–,–,·,–
CCOC(=O)[C@H]1[C@H]2COc3cc(OC)ccc3[C@@H]2N2C(=O)CN(Cc3ccco3)C(=O)[C@@]12C,–,–,·,–,–,–,·
Cc1ccsc1C(=O)Nc1nnc(-c2ccco2)o1,–,–,54,·,–,–,48µM
Cc1cccc(S(=O)(=O)N2C[C@H]3[C@@H](c4ccccc42)[C@@H](CO)N3Cc2ccccn2)c1,·,·,–,–,–,·,·
CO[C@H]1CN(C)C(=O)c2cc(NS(=O)(=O)c3cn(C)cn3)ccc2OC[C@@H](C)N(Cc2cccc(F)c2)C[C@@H]1C,·,·,–,–,–,·,·
